High-throughput results (PubChem BioAssay)
p53 reactivator: restores transcriptional activity of mutant p53 | H1299 p53-A138V BP100-luciferase reporter, luminescence, 24 h | Potency, µM (doses to about 92.2 µM), inactives show at the highest dose activity change, positive = activation, usual class: activators | actives 0.063% (n = 320,000) | AID 504706; active means well fitted activation curve with a large enough effect; inconclusive means small, poorly fitted or top-dose-only effect; inactive means no such curve, though single readings can be large or run the other way; further: potency means the concentration at half of the fitted maximal effect; % of control where 0% means no effect; nearly all actives have a fitted effect of over 45% in size
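p53-null H1299 cells stably carrying temperature-sensitive p53-A138V and a BP100-luciferase reporter were pinned with compounds (4-point, 1:5 series) and held 24 hrs at 37 deg C. Luminescence was read 10 min after detection reagent.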
Menin-MLL TR inh: inhibitors of human menin-MLL interaction, mutant MLL peptide | Menin + Texas Red MLL mutant peptide, fluorescence polarization | O00255 | actives 0.23% (n = 270,000) | Potency, µM (titrated, usually from 61.6 µM), without a hit: at the top dose FP activity change, negative = inhibition, most hits filed as inhibitors; active means well fitted inhibition curve with a large enough effect in the polarisation, with a control signal flat, not every such curve was filed as active; inconclusive means small, poorly fitted or top-dose-only effect, or effect the other way, or a change in a side signal; inactive means no such curve, though single readings can be large or run the other way; the % refers to the polarisation; further: potency means the concentration at half of the fitted maximal effect; % of control where 0% means no effect
CXXC DNA block: MLL CXXC-DNA interaction inhibition; Q03164; MLL-CXXC / FITC-HOXA9 DNA fluorescence polarization; Potency, µM (highest dose often 115 µM), for inactives: at the highest dose activity change, negative = inhibition, most hits filed as inhibitors; actives 0.037% (n = 290,000); active means well fitted inhibition curve with a large enough effect in the polarisation, with a control signal flat, not every such curve was filed as active; inconclusive means small, poorly fitted or top-dose-only effect, or effect the other way, or a change in a side signal; inactive means no such curve, though single readings can be large or run the other way; the % refers to the polarisation; further: potency means the concentration at half of the fitted maximal effect
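Steps: dispense CXXC domain solution (7 uM) → pin compounds or unlabeled HOX-A9 DNA control → 5 min ambient → add FLSN-HOX-A9 solution (50 nM) → spin → 30 min ambient → fluorescence polarization. Tris pH 7.5/NaCl/DTT/BSA buffer.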
ClpP mod: qHTS Assay for Activators of ClpP. ATP-dependent Clp protease proteolytic subunit (Bacillus subtilis (strain 168)), P80244. Potency, µM (top dose mostly 57.5 µM), for inactives: at the top dose activity change, negative = active. actives 1.9% (n = 340,000). purified B. subtilis ClpP, FRET peptide cleavage, 20 min; active means well fitted falling curve with a large enough effect; inconclusive means small, poorly fitted or top-dose-only effect; inactive means no such curve, though single readings can be large or run the other way; further: potency means the concentration at half of the fitted maximal effect; the source files actives as falling curves though it sought activators and does not explain the sign; nearly all actives have a fitted effect of over 65% in size
Target sequence (P80244 whole entry, looked up): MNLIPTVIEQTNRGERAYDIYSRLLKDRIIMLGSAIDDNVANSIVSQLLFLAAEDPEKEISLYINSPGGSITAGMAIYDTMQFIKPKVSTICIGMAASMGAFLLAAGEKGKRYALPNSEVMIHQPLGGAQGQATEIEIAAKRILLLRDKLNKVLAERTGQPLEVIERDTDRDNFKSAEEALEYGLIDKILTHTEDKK
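ClpP 10 microg/mL final, pH 8 Tris/KCl buffer with BSA, glycerol, Tween-20; compound pinned in; FRET-FV substrate; RT 20 min; Ex320/Em430; ΔFRET vs ADEP 5.8 microM, DMSO, no enzyme.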
Menin MLL FP FL: inhibitors of human menin-MLL interaction, wild-type MLL peptide | 290,000 tested, under 10 active | AID 1766 | Fluorescence polarization, fluorescein-MLL peptide displacement from menin | FP activity change, % at 61.4 µM; active means well fitted curve in the direction sought with a large enough effect in the polarisation, not every such curve was filed as active; inconclusive means small, poorly fitted or top-dose-only effect, or effect the other way, or a change in a side signal; inactive means no such curve, though single readings can be large or run the other way; the % refers to the polarisation; further: % of control where 0% means no effect
Starred values were filed as active, the others as inactive; ? = inconclusive; / = not tested or not shown; ! = a repeat was not active; [ ] = remark or other dose. The entries come from a sample that favours hits as a whole.

SMILES	p53 reactivator	Menin-MLL TR inh	CXXC DNA block	ClpP mod	Menin MLL FP FL
CC1CCN(c2ccc(C(=O)O)cc2NS(=O)(=O)c2ccc(Br)cc2)CC1	-1.1%	11.2%	0.0%	20µM*	-1.7
Oc1ccc2ccccc2c1CN1CCN(c2ccccc2F)CC1	14.8%	-13.0%	21.4%	11.2µM*	?
CSc1nsc(SCC(=O)Nc2ccc(NC(C)=O)cc2)n1	2.7%	0.1%	18.1%	/	-2.1
Cn1c(O)c(N=NC(=O)Cc2c[nH]c3ccccc23)c2ccccc21	/	/	/	3.16µM*	/
Brc1cccc[n+]1CCCCCC[n+]1ccccc1Br	/	/	/	-2.2%	/
Cc1cc(C)cc(Nc2nc(-c3ccc(S(=O)(=O)N4CCCC4)cc3)cs2)c1	2.9%	-26.1%	8.3%	3.7%	6.2
Cc1ccc(NC(=O)CN(C)S(=O)(=O)c2ccc3c(c2)n(C)c(=O)c(=O)n3C)c(C)c1	-9.0%	-10.3%	0.1%	31.6µM*!	4.7
Cc1cccc(Cc2c(C)nc3c(C(=O)N4CCN(Cc5ccc6c(c5)OCO6)CC4)cnn3c2C)c1	1.6%	?	-2.7%	22.4µM*	3.9
O=C(Cc1ccc2ccccc2c1)NO	/	/	/	1.7%	/
N#Cc1nc(-c2ccco2)oc1NCc1ccco1	23.4%	3.0%	6.4%	3.16µM*	7.3
COc1nc(=O)n(C2OC(CO)C(O)C2O)cc1C (stereo not given)	/	/	/	35.5µM*	/
CC1(C)CC(NC(=O)c2ccccc2)CC(C)(C)N1	?	12.7%	-3.1%	-0.7%	-2.5
CCOc1ccc(N2CC(C(=O)Nc3ccc4c(c3)OCCO4)CC2=O)cc1 (stereo not given)	4.2%	/	-9.2%	/	/
Clc1ccc(CNc2cnccn2)cc1	0.6%	-1.5%	3.5%	/	-2.5
Oc1ccc(Br)cc1C=Nc1ccc2c3c(cccc13)CC2	2.0%	?	-4.6%	31.6µM*	?
CCc1nnc(NC(=O)c2cc(=O)c3cc(C)ccc3o2)s1	/	/	/	0.0%	/
N#Cc1nc(-c2ccco2)oc1NCCCN1CCOCC1	2.7%	1.6%[11.7 µM]	-0.6%	3.55µM*	1.1
c1ccc(C(c2nnnn2C2CCCC2)N2CCCCCC2)nc1 (stereo not given)	1.6%	-7.5%[11.7 µM]	-2.9%	22.4µM*	-1.5
O=C(NCc1ccccc1)C(c1ccncc1)n1c(=O)c(-c2cc3ccccc3[nH]2)nc2ccccc21 (stereo not given)	/	/	/	-21.4%	/
O=S(=O)(c1ccc(Cl)cc1)N1CCN(c2nc(-c3ccccc3)nc3ccccc23)CC1	/	/	/	-20.0%	/
CCn1c(=O)c2ccccc2n(Cc2cccc(C)c2)c1=O	/	5.7%	-7.5%	-2.7%	0.9
CCOc1ccccc1CNc1ccc(O)cc1	-12.5%	28.2µM*	-16.4%	-10.9%	-3.6
CCN(CC(=O)NCc1ccc(F)cc1)Cc1nc2cc(Cl)ccc2c(=O)[nH]1	-6.4%	16.9%	14.0%	7.08µM*	10.2
CN(C)c1ccc(/C=C/c2ccnc3ccc(Br)cc23)cc1	/	/	/	2.3%	/
COC(=O)C1=CN(C(C)C)C=C(C(=O)OC)C1c1cc2c(cc1Br)OCO2	-7.4%	-2.6%	2.3%	31.6µM*	-2.2
SMILES	p53 reactivator	Menin-MLL TR inh	CXXC DNA block	ClpP mod	Menin MLL FP FL
COC(=O)C(C)Sc1ncnc2c1c(-c1ccccc1)cn2-c1ccc(OC)cc1 (stereo not given)	-23.6%	1.0%	12.8%	?	0.9
CC1CN(c2nc3ccccc3cc2-c2ccccc2)CC(C)O1 (stereo not given)	0.9%	?	6.2%	/	0.7
O=C(NC1CCCCC1)N1CCN(C2CCCCC2)CC1	2.8%	-6.5%	4.5%	-2.4%	0.4
CCc1ccc(CNc2ccc(O)cc2)cc1	3.9%	35.5µM*	3.0%	-0.9%	-1.9
C[C@@H]1CC2C3CCC4=CC(=O)C=CC4(C)[C@@]3(F)[C@@H](O)CC2(C)[C@@]1(O)C(=O)CO (stereo not given in full)	/	-1.7%	/	/	1.0
COc1ccccc1N1CCN(C(c2ccc(F)cc2)c2nnnn2C(C)C)CC1 (stereo not given)	-5.1%	-7.0%	-0.2%	17.8µM*	-2.4
